D2 antag = D2 dopamine receptor (human) antagonism | P14416 | HEK293 TREx D2 cells, calcium flux, dopamine EC80 | inhibition, % at 10 µM | 2% of 340,000 active | AID 485344; in the data active means inhibition above about 30%; inactive means below that, where a call was filed
Target sequence (P14416 whole entry, looked up): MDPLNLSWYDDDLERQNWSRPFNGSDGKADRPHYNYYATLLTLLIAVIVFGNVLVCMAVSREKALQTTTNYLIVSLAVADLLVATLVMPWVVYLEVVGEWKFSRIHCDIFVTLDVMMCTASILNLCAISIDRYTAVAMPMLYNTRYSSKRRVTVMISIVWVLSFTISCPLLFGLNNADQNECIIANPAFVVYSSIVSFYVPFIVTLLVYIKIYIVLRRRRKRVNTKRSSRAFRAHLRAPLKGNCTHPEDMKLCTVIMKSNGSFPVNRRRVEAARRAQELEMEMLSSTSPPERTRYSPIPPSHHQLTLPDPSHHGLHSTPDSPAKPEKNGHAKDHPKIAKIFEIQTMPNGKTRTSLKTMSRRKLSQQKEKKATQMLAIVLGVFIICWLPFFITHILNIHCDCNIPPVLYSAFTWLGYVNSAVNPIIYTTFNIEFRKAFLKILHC
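Dopamine at EC80 is the agonist stimulus; test compounds precede it by 180 s. Calcium flux read kinetically in a force-coupled, inducible HEK293 T-REx D2 cell line.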
D2 PAM-1 = positive allosteric modulators of human D2 dopamine receptor; P14416; DiscoveRx D2 beta-arrestin cells, luminescence, 90 min; 100% = 57 uM dopamine signal; potentiation, % (concentration not given with the values); 0.23% of 360,000 active; AID 624464; in the data active means potentiation above about 50%; inconclusive means mostly about 30% to 49%
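D2 cells co-treated with compound plus 50 nM dopamine (EC20) for 90 min at 37 deg C to detect potentiation. Beta-arrestin recruitment was read as enzyme-fragment luminescence after 1 h at ambient temperature. Full response was set by 57 uM dopamine.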
D2 ag-1 = activates the human D2 dopamine receptor | P14416 | HEK293 T-REx D2 cells, calcium flux agonist mode | activation, % at 2 µM | 0.53% of 340,000 active | AID 485358;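 active means activation over 3 SD above normal in the single-dose calcium agonist read, cut at about 30% in these data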
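Tetracycline-induced HEK293 T-REx cells with force-coupled D2 receptor, plated overnight at 30 C, loaded with no-wash calcium dye. After a 10 s baseline, compound was pin-added and calcium flux read kinetically for 180 s; calcium rises flagged agonists.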
D2 ag-2 = agonists of human D2 dopamine receptor (beta-arrestin) | P14416 | DiscoveRx PathHunter D2 beta-arrestin, luminescence, 90 min; 100% = 57 uM dopamine signal | activation, % (test concentration not listed) | 0.084% of 360,000 active; in the data active means activation above about 40%; inconclusive means between about 15% and that limit
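Agonist mode: compounds alone added to overnight-plated D2 PathHunter cells for 90 min at 37 C, with 57 uM final dopamine (EC100) defining full response. Beta-arrestin recruitment detected by chemiluminescent reagent, read after 1 h at ambient temperature.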
D2 PAM-2 = D2 dopamine receptor (human) potentiation | AID 485347 | 0.34% of 340,000 active | HEK293 T-REx D2, calcium flux, EC20 dopamine potentiation | potentiation, % at 10 µM | P14416;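 active means potentiation over 3 SD above the plate norm, cut at about 30% in these data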
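Tetracycline-induced HEK293 T-REx cells force-coupled to calcium signalling expressed D2; compounds were pin-added after a 10 s baseline, read kinetically 180 s, then an EC20 dopamine challenge followed with a further 180 s calcium read.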
Numbers stand for hits; ! = a repeat was not active. An excerpt weighted towards active compounds, which were near 2.4% of everything screened.

Cc1ccccc1NS(=O)(=O)c1ccc(C(=O)NCc2ccccc2CN2CCCC2)cc1 was read as D2 PAM-1 inactive and D2 ag-2 inactive.
`O=C(Nc1nc2ccc(S(=O)(=O)N3CCOCC3)cc2s1)c1cccs1` gave D2 antag 56.6, D2 PAM-1 inactive, D2 ag-1 inactive, D2 ag-2 inactive and D2 PAM-2 inactive.
Screening COc1ccc([N+](=O)[O-])cc1NC(=O)C(C)OC(=O)Cn1[nH]c(=O)c2ccccc2c1=O (stereo unspecified) returned D2 antag 36, D2 PAM-1 inactive, D2 ag-1 inactive, D2 ag-2 inactive and D2 PAM-2 inactive.
O=C(NC(Cc1ccc2c(c1)OCO2)C(=O)N1CCCC1C(=O)O)c1ccccc1 (stereo unspecified) was read as D2 antag 34.1, D2 PAM-1 inactive, D2 ag-1 inactive, D2 ag-2 inactive and D2 PAM-2 inactive.
For CCOc1ccc(NCc2cc3c(C(C)(C)C)nn(-c4ccccc4)c3[nH]c2=O)cc1 the results were D2 antag inactive, D2 PAM-1 inactive, D2 ag-1 inactive, D2 ag-2 inactive and D2 PAM-2 inactive.
`CC(=O)CC(c1ccccc1)S(=O)(=O)c1ccc([N+](=O)[O-])cc1` (stereo unspecified) gave D2 antag 70, D2 PAM-1 inactive, D2 ag-1 inactive, D2 ag-2 inactive and D2 PAM-2 inactive.
Screening Cc1cc(C)c(C)c(OCCNCc2ccccc2)c1 returned D2 antag 75, D2 PAM-1 inactive, D2 ag-1 inactive, D2 ag-2 inactive and D2 PAM-2 inactive.
`COc1ccc(CCC(=O)Nc2cccc(Cl)c2)cc1` gave D2 antag inactive, D2 PAM-1 inactive, D2 ag-1 inactive, D2 ag-2 inactive and D2 PAM-2 inactive.
COc1cc(C2N=C(N)Nc3nc4ccccc4n32)ccc1OCC(=O)O (stereo unspecified) was read as D2 ag-1 inactive and D2 PAM-2 inactive.
`COC(=O)COc1cccc2c(=O)n(CC(=O)N3CCCc4ccccc43)ccc12` gave D2 antag 31, D2 PAM-1 inactive, D2 ag-1 inactive, D2 ag-2 inactive and D2 PAM-2 inactive.
Screening O=C(c1ccccc1Cl)N1CCN(Cc2ccc3c(c2)OCO3)CC1 returned D2 antag inactive, D2 PAM-1 inactive, D2 ag-1 inactive, D2 ag-2 inactive and D2 PAM-2 inactive.
Screening N#CC1(NC(=O)COC(=O)c2nc(Cl)c(Cl)c(N)c2Cl)CCCCC1 returned D2 antag inactive, D2 PAM-1 inactive, D2 ag-1 30.6, D2 ag-2 inactive and D2 PAM-2 inactive.
O=C(NCc1ccc2c(c1)OCO2)C(=O)NCC1CCCO1 (stereo unspecified) was read as D2 antag inactive, D2 PAM-1 inactive, D2 ag-1 inactive, D2 ag-2 inactive and D2 PAM-2 inactive.
ON=C1c2ccccc2-c2ccc(O)cc21 was read as D2 PAM-1 inactive and D2 ag-2 inactive.
O=C(c1ccc(Oc2ccc([N+](=O)[O-])cc2)cc1)N1CCCCCC1 was read as D2 antag inactive, D2 PAM-1 inactive, D2 ag-1 inactive, D2 ag-2 inactive and D2 PAM-2 inactive.
For O=c1c2ccccc2nc(-c2ccc(Cl)cc2)n1CCCOc1ccccc1F the results were D2 ag-1 inactive and D2 PAM-2 inactive.
CC(/C=N/n1c(COc2ccccc2)n[nH]c1=S)=C\c1ccco1 was read as D2 antag inactive, D2 PAM-1 inactive, D2 ag-1 inactive, D2 ag-2 inactive and D2 PAM-2 inactive.
`N/C(Cc1ccc([N+](=O)[O-])cc1)=N\OC(=O)c1ccc(Br)o1` gave D2 antag inactive, D2 PAM-1 132, D2 ag-1 inactive, D2 ag-2 inconclusive and D2 PAM-2 inactive.
For CN(C)CCOC(c1ccc(Cl)cc1)c1ccccn1 (stereo unspecified) the results were D2 antag inactive, D2 PAM-1 inactive, D2 ag-1 inactive, D2 ag-2 98! and D2 PAM-2 inactive.
Screening Cn1c(=O)c2c(ncn2CC(N)=O)n(C)c1=O returned D2 antag inactive, D2 PAM-1 inactive, D2 ag-1 inactive, D2 ag-2 inactive and D2 PAM-2 inactive.
O=c1cc(-c2cccs2)oc2ccc(Cl)cc12 was read as D2 antag inactive, D2 PAM-1 inactive, D2 ag-1 inactive, D2 ag-2 inactive and D2 PAM-2 inactive.
For Cc1cc(OCCCCCN2CCCC2)ccc1Cl the results were D2 antag 58.8, D2 PAM-1 inactive, D2 ag-1 inactive, D2 ag-2 inactive and D2 PAM-2 inactive.
`Cc1cc(C)cc(OCCCOc2cccc3cccnc23)c1` gave D2 antag 33, D2 PAM-1 inactive, D2 ag-1 inactive, D2 ag-2 inactive and D2 PAM-2 inactive.
`COc1cc(N)c(Cl)cc1C(=O)OCC(=O)N1CCc2ccccc21` gave D2 antag inactive, D2 PAM-1 inactive, D2 ag-1 inactive, D2 ag-2 inactive and D2 PAM-2 inactive.
`CCOC(=O)CCCCCN1C(=O)c2cccc3cccc(c23)C1=O` gave D2 antag inactive, D2 PAM-1 inactive, D2 ag-1 inactive, D2 ag-2 inactive and D2 PAM-2 30.
CCOC(=O)C1(Cc2ccccc2)CCN(Cc2cnn(-c3ccccc3)c2)CC1 was read as D2 antag 33, D2 PAM-1 inactive, D2 ag-1 inactive, D2 ag-2 inactive and D2 PAM-2 inactive.
`O=C1c2cccc3c(O)ccc(c23)C(=O)N1Cc1ccccc1` gave D2 antag 34, D2 PAM-1 inactive, D2 ag-1 101, D2 ag-2 inactive and D2 PAM-2 inactive.
`Cc1ccccc1C(C(=O)NC1CCCC1)N(C(=O)CNC(=O)c1ccco1)c1cccnc1` (stereo unspecified) gave D2 antag 50.8, D2 ag-1 inactive and D2 PAM-2 inactive.
`Nc1nc(NCc2ccco2)nc(N2CCN(Cc3ccccc3)CC2)c1[N+](=O)[O-]` gave D2 antag 89, D2 PAM-1 inactive, D2 ag-1 inactive, D2 ag-2 inactive and D2 PAM-2 inactive.
For CCS(=O)(=O)Nc1ccc2[nH]c(=O)[nH]c2c1 the results were D2 antag 32.8, D2 PAM-1 inactive, D2 ag-1 inactive, D2 ag-2 inactive and D2 PAM-2 inactive.
`COc1ccc(OC)c(-c2cc(C(=O)Nc3cc(C)on3)no2)c1` gave D2 antag 38.2, D2 PAM-1 inactive, D2 ag-1 inactive, D2 ag-2 inactive and D2 PAM-2 inactive.
`COc1ccccc1N1CCN(C2CCN(C3CCC(c4ccccc4)CC3)CC2)CC1` (stereo unspecified) gave D2 antag 45.1, D2 ag-1 inactive and D2 PAM-2 inactive.
For CC(=O)c1cccc(NS(=O)(=O)c2ccc(N/C=C/C(=O)c3ccc(F)cc3)cc2)c1 the results were D2 PAM-1 inactive and D2 ag-2 inactive.

High-throughput results: PubChem BioAssay, National Center for Advancing Translational Sciences (NCATS)
